This is a sample that favours compounds with a hit; in the whole collection about 6.8% have one here.
C diff HTS – blocks growth of Clostridium difficile. Clostridium difficile clinical isolate growth, OD600, 24 h; active compounds read low. 86,000 tested, 0.25% active. AID 1259249. growth activity, negative = inhibition, % at 16 µg/mL (by protocol);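 active = mean growth activity at or below -80% and every replicate also at or below -80%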;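 also: 0% = DMSO wells and -100% = levofloxacin 16 µg/mL wells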
Tcruzi prolif – blocks T. cruzi growth in NIH3T3 culture; T. cruzi beta-gal in NIH3T3, GalScreen luminescence, 90 h; inhibition, % at 8.34 µM; 77,000 tested, 5.9% active; AID 624255;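 active = mean inhibition above about 93%, with at least 55% of replicates each passing it, limit read from the data, passing the limit was not always enough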
Pf Dd2 inh – inhibitors of Plasmodium falciparum Dd2 growth. 94,000 tested, 2.3% active. activity change, % at 10 µM. P. falciparum Dd2 growth, SYBR Green, 72 h; active compounds read low; in the data active = activity change below about -80%
Active calls of the source: *; x = not tested or not shown; ! = not active in a repeat.

SMILES	C diff HTS	Tcruzi prolif	Pf Dd2 inh
CO[C@@H]1CN(C)C(=O)c2ccc(NC(=O)C3CCC3)cc2OC[C@H](C)N(Cc2nccs2)C[C@H]1C	x	29	x
C[C@@H]1CCCCO[C@H](CN(C)C(=O)c2ccccc2)[C@@H](C)CN([C@@H](C)CO)C(=O)c2cc(NC(=O)Nc3cccc4ccccc34)ccc2O1	0	86	-82*
C/C=C/c1ccc([C@@H]2[C@H](CO)N3C(=O)CN(Cc4ccc(C)cc4)C[C@@H]23)cc1	-2	x	-5
CC(C)CC#Cc1ccc2c(c1)O[C@H](CN(C)C(=O)NC(C)C)[C@H](C)CN([C@@H](C)CO)S2(=O)=O	0	73	-28
C[C@H](CO)N1C[C@H](C)[C@H](CN(C)C(=O)CN(C)C)Oc2ncc(/C=C/c3ccccc3)cc2C1=O	-1	x	31
CCCC(=O)N1CC2(C1)CN(Cc1ccccc1F)[C@H](CO)c1c2c2ccc(OC)cc2n1C	6	x	-87*
CC(C)NC(=O)Nc1ccc2c(c1)C(=O)N([C@@H](C)CO)C[C@@H](C)[C@@H](CN(C)S(=O)(=O)c1cccs1)OCCCC[C@@H](C)O2	-3	x	x
CCCC(=O)Nc1ccc2c(c1)OC[C@@H](C)N(Cc1cc(F)ccc1F)C[C@@H](C)[C@H](OC)CN(C)C2=O	3	29	-86*
C[C@H](CO)N1C[C@H](C)[C@H](CN(C)C(=O)NC2CCCCC2)Oc2ccc(NS(=O)(=O)c3cccs3)cc2C1=O	5	33	27
C[C@H](CO)N1C[C@H](C)[C@@H](CN(C)Cc2ccc(Cl)c(Cl)c2)Oc2c(NC(=O)c3ccncc3)cccc2C1=O	15	89	-8
N#C[C@H]1[C@H](c2ccc(C#CC3CCCC3)cc2)[C@@H](CO)N1C(=O)Nc1ccc(F)cc1	6	93	-38
CCS(=O)(=O)N1CCCCN2[C@H](C1)[C@@H](c1ccc(C#Cc3ccccn3)cc1)[C@@H]2CO	-9	95	26
C[C@@H]1CN([C@H](C)CO)C(=O)c2cc(NC(=O)Cc3cn(C)c4ccccc34)ccc2O[C@H]1CN(C)C	3	x	8
C[C@H](CO)N1C[C@H](C)[C@H](CN(C)C(=O)Nc2ccc(C(F)(F)F)cc2)Oc2ncc(Br)cc2C1=O	1	26	18
CCCC#Cc1ccc2c(c1)[C@@H]1[C@@H](CCN1S(=O)(=O)c1ccccc1C)[C@@H](CO)N2	37	x	-84*
COc1ccccc1NC(=O)N1CCCCN2[C@H](CO)[C@H](c3ccc(C#CC4CC4)cc3)[C@H]2C1	40	x	-79
CC(C)NC(=O)N1[C@@H](CO)[C@@H](c2ccccc2)C12CN(Cc1ccccc1)C2	-7	x	-51
COCC(=O)N1CCCCN2[C@H](C1)[C@@H](c1ccc(C#Cc3ccccc3)cc1)[C@@H]2CO	-12	59	23
CN1C(=O)c2cc(NC(=O)c3ccc(F)c(F)c3)ccc2OC[C@H]2O[C@H](CC(=O)N[C@@H]3CCN(Cc4ccccc4)C3)CC[C@@H]21	4	93	x
COc1ccccc1C#Cc1ccc2c(c1)[C@H]1NCC[C@H]1[C@@H](CO)N2	0	x	-87*
CC(C)NC(=O)N1[C@@H]2CN(C(=O)c3ccncc3)c3ccccc3[C@@H]2[C@@H]1CO	-2	-9	7
C[C@H]1CN([C@@H](C)CO)C(=O)c2cccc(NC(=O)CCCCCC(=O)Nc3ccccc3N)c2O[C@H]1CN(C)Cc1ccc(Cl)c(Cl)c1	3	x	-88*
C[C@@H]1CN([C@H](C)CO)C(=O)c2cc(C#CC3(O)CCCC3)cnc2O[C@H]1CN(C)S(C)(=O)=O	-5	-21	15
C[C@H]1CN([C@@H](C)CO)C(=O)c2cc(NS(=O)(=O)c3ccc(Cl)cc3)ccc2O[C@@H]1CN(C)Cc1ccc(C(=O)Nc2ccccc2N)cc1	4	86	-43
O=C(C[C@@H]1CC[C@@H](NC(=O)Nc2ccc(C(F)(F)F)cc2)[C@@H](CO)O1)NCc1cc(F)cc(F)c1	x	-1	-4
SMILES	C diff HTS	Tcruzi prolif	Pf Dd2 inh
C[C@@H]1CCCCO[C@H](CN(C)C(=O)Nc2cccc3ccccc23)[C@H](C)CN([C@@H](C)CO)C(=O)c2cc(NC(=O)Nc3cccc4ccccc34)ccc2O1	x	38	-22
C/C=C/c1ccc2c(c1)[C@H]1[C@H](CCN1C(=O)c1ccc3c(c1)OCO3)[C@H](CO)N2	5	x	-90*
CO[C@H]1CN(C)C(=O)c2cc(NS(=O)(=O)CC(F)(F)F)ccc2OC[C@@H](C)N(CCC(F)(F)F)C[C@H]1C	x	29	8
C[C@@H]1CN([C@H](C)CO)S(=O)(=O)c2ccc(-c3ccccc3F)cc2O[C@H]1CN(C)Cc1cccnc1	1	95	-51
Cc1ccc(S(=O)(=O)N(C)C[C@H]2OCCCC[C@H](C)Oc3ccc(NC(=O)CCC(F)(F)F)cc3C(=O)N([C@@H](C)CO)C[C@@H]2C)cc1	x	x	-66
C/C=C/c1ccc([C@@H]2[C@@H](CNC(=O)CC)N(C(=O)COC)[C@H]2CO)cc1	-4	3	-5
C[C@H](CO)N1C[C@H](C)[C@H](CN(C)Cc2ccc(C(=O)O)cc2)OCCCC[C@H](C)Oc2ccc(NC(=O)C3CCCCC3)cc2C1=O	2	18	15
CC(C)NC(=O)N(C)C[C@H]1OCCCC[C@H](C)Oc2ccc(NS(=O)(=O)c3ccccc3)cc2C(=O)N([C@H](C)CO)C[C@@H]1C	-1	-56	25
C[C@@H]1CN([C@@H](C)CO)C(=O)c2cc(NS(=O)(=O)c3ccc(Cl)cc3)ccc2O[C@H]1CN(C)Cc1ccc(Oc2ccccc2)cc1	30	72	14
COc1ccc2c3c([nH]c2c1)[C@H](CO)N(C(=O)Nc1ccc(F)cc1)CC31CN(Cc2ccc(F)cc2)C1	1	x	-82*
CC(C)NC(=O)N1C[C@H]2[C@@H](c3ccccc31)[C@@H](CO)N2C(=O)Nc1cccc(F)c1	-6	9	3
O=C(Nc1ccc(Cl)cc1)N1[C@@H]2CNC[C@H]1C2c1ccc(-c2ccccc2)cc1 (stereo partly specified)	-3	x	-9
O=C(C[C@H]1CC[C@@H]2[C@H](COC[C@H](O)CN2C(=O)Nc2cc(Cl)cc(Cl)c2)O1)N1CCOCC1	-92*!	10	x
COc1ccc(NC(=O)Nc2cccc3c2O[C@@H](CN(C)C(=O)Nc2ccc(OC)cc2)[C@@H](C)CN([C@H](C)CO)C3=O)cc1	-17	37	-46
COc1ccc2c3c([nH]c2c1)[C@H](CO)N(C(=O)C1CCC1)CC31CN(C(=O)c2ccncc2)C1	5	x	7
CO[C@H]1CN(C)C(=O)c2cc(NS(=O)(=O)c3ccccc3C)ccc2OC[C@@H](C)N(C)C[C@@H]1C	x	-39	-13
COc1ccccc1CN1C[C@@H]2N[C@H](C1)C2c1ccc(-c2ccc(C#N)cc2)cc1 (stereo partly specified)	2	x	-82*!
